Results taken from PubChem BioAssay (NCI).
This is part of a sample that, as a whole, favours compounds with a hit. Of some 83,000 tested, about 20% had one in any assay.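 Results are percent growth after 48 hours of single-concentration exposure. 100 means growth as in untreated cells, lower positive values show inhibition; negative values down to -100 show cell death.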 Unmarked numbers belong to inactive results. Calls of active or inactive are those of the source. Rule for the calls: active = growth percent below 10; inactive = the rest.

Each compound was assayed on RPMI-8226 leukemia (assay: NCI-60 one-dose screen, 48 h (100 = growth as untreated, 0 = no growth, -100 = all killed)). Conditions: 10 µM.

SMILES | growth
CSc1[nH]c(=O)ncc1F | 106%
COc1ccc(-c2cc(-c3cc(-c4ccc(OC)cc4)nc(N)n3)nc(N)n2)cc1 | 99.5%
Cc1cc(N)c(S(=O)(=O)O)c(N)c1 | 95.6%
C=CCNc1nnc(C)s1 | 101%
COC(=O)C(C)Oc1ccc(OC#N)cc1 (stereo unspecified) | 103%
CCc1nn(Cc2ccccc2)c2nc(C)c(CCc3ccccc3)c(Cl)c12 | 72%
O=C(CCNNC(=O)c1ccncc1)NCc1ccccc1 | 87.2%
CN(C)c1ccc2oc(=O)c3ccccc3c2c1 | 74.1%
O=C(O)c1ccc(S(=O)(=O)O)cc1 | 98%
OC1CCCc2ccccc21 (stereo unspecified) | 104%
COc1cc2c(cc1OC)[C@H](C(=O)O)[C@@H](c1ccc(OC(C)C)c(OC)c1)N(C)C2=O | 95.7%
COC(=O)Nc1nc2ccc(C(=O)c3ccc(F)cc3)cc2[nH]1 | -27.1% (active)
COc1ccccc1N1CCN(C(=S)Nc2ccccc2)CC1 | 90.9%
CCCNC(=O)c1ccc(S(N)(=O)=O)cc1 | 96.9%
COC(=O)CCCCC1=CCC2C(=O)C=C(O)C2C1 (stereo unspecified) | 100%
Nc1ccc(NC(=O)c2cccc(N)c2)cc1 | 94.5%
CCN(CC)CCNc1ccc(CO)c2sc3ccccc3c(=O)c12 | 37%
O=[N+]([O-])c1ccccc1S(=O)c1ccccc1[N+](=O)[O-] | 84.5%
COc1cccc(Sc2ccc([N+](=O)[O-])c3no[n+]([O-])c23)c1 | 6.99% (active)
c1ccc(Cc2ccccc2)cc1 | 107%
COc1ccc2c(NCCCCCCCCNc3c4ccccc4nc4cc(OC)ccc34)c3ccccc3nc2c1 | -60.3% (active)

The compounds below were run on OVCAR-8 ovarian in the same assay as above. Conditions: 10 µM.

SMILES | growth
S=c1sc2ccccc2n1CN1CCCCC1 | 99.6%
CSc1[nH]c(=O)ncc1F | 95.4%
COc1ccc(-c2cc(-c3cc(-c4ccc(OC)cc4)nc(N)n3)nc(N)n2)cc1 | 99.1%
Cc1cc(N)c(S(=O)(=O)O)c(N)c1 | 109%
COc1ccccc1NC(=O)C1=C(C)NC(C)=C(C(=O)Nc2ccccc2OC)C1c1cccc([N+](=O)[O-])c1 | 74.4%
COC(=O)C(C)Oc1ccc(OC#N)cc1 (stereo unspecified) | 104%
c1c(-c2cc(C3CC3)[nH]n2)n[nH]c1C1CC1 | 102%
O=C(CCNNC(=O)c1ccncc1)NCc1ccccc1 | 100%
CC(=O)Nc1cccc(Cl)c1C | 96.5%
CC(=O)C1CCCCC1 | 95%
CCOC(=O)/C(C#N)=C/c1cccc(C)c1 | 103%
CC(C(=O)O)(C1CCCCC1)C1(O)CCCCC1 (stereo unspecified) | 104%
CN(C)c1ccc2oc(=O)c3ccccc3c2c1 | 104%
O=C(OCC(O)C1OC(c2ccccc2)OC(COC(=O)c2ccccc2)C1O)c1ccccc1 (stereo unspecified) | 103%
CCCCCCCCCCCCCC(=O)Oc1ccc[nH]c1=O | 94.9%
COC(=O)Nc1nc2ccc(C(=O)c3ccc(F)cc3)cc2[nH]1 | 6.47% (active)

SMILES | growth
Nc1ccccc1SC(CC(=O)c1ccccc1)c1c(Cl)cccc1Cl (stereo unspecified) | 68.7%
CC1=CC(=O)c2ccccc2C1=O | 107%
O=C(Nc1ccccc1)OCCc1ccccc1 | 103%
COc1ccccc1N1CCN(C(=S)Nc2ccccc2)CC1 | 97.6%
O=C1OC(c2ccc(F)cc2)CC1CN1CCOCC1 (stereo unspecified) | 99.5%
CCCNC(=O)c1ccc(S(N)(=O)=O)cc1 | 122%
COC(=O)CCCCC1=CCC2C(=O)C=C(O)C2C1 (stereo unspecified) | 98%
CCOC(=O)CCCS(C)(=O)=O | 108%
CCN(CC)CCNc1ccc(CO)c2sc3ccccc3c(=O)c12 | 31%
CCOC(=O)c1cc(/C=C/c2ccc(Cl)cc2Cl)on1 | 24.1%
O=[N+]([O-])c1ccccc1S(=O)c1ccccc1[N+](=O)[O-] | 99.9%
COc1cccc(Sc2ccc([N+](=O)[O-])c3no[n+]([O-])c23)c1 | 53%
O=C(NC1CCCCC1)OCc1c(COC(=O)NC2CCCCC2)c(-c2ccc(Cl)c(Cl)c2)n2c1CCC2 | 35%
O=C1OC(=O)C2C1C1(Cl)C(Cl)=C(Cl)C2(Cl)C2C(=O)OC(=O)C21 (stereo unspecified) | 100%
COc1ccc2c(NCCCCCCCCNc3c4ccccc4nc4cc(OC)ccc34)c3ccccc3nc2c1 | -42.6% (active)
CCCC(=O)c1cc(C)ccc1OC | 111%

The compounds below were run on OVCAR-5 ovarian in the same assay as above. Conditions: 10 µM.

SMILES | growth
S=c1sc2ccccc2n1CN1CCCCC1 | 85%
CSc1[nH]c(=O)ncc1F | 102%
COc1ccc(-c2cc(-c3cc(-c4ccc(OC)cc4)nc(N)n3)nc(N)n2)cc1 | 93.5%
COc1ccccc1NC(=O)C1=C(C)NC(C)=C(C(=O)Nc2ccccc2OC)C1c1cccc([N+](=O)[O-])c1 | 81.9%
C=CCNc1nnc(C)s1 | 96%
COC(=O)C(C)Oc1ccc(OC#N)cc1 (stereo unspecified) | 94.5%
CCc1nn(Cc2ccccc2)c2nc(C)c(CCc3ccccc3)c(Cl)c12 | 95.1%
c1c(-c2cc(C3CC3)[nH]n2)n[nH]c1C1CC1 | 93.6%
O=C(CCNNC(=O)c1ccncc1)NCc1ccccc1 | 105%
CC(=O)Nc1cccc(Cl)c1C | 103%
CC(=O)C1CCCCC1 | 107%
CCOC(=O)/C(C#N)=C/c1cccc(C)c1 | 96.1%
CC(C(=O)O)(C1CCCCC1)C1(O)CCCCC1 (stereo unspecified) | 109%
CN(C)c1ccc2oc(=O)c3ccccc3c2c1 | 91.9%
O=C(OCC(O)C1OC(c2ccccc2)OC(COC(=O)c2ccccc2)C1O)c1ccccc1 (stereo unspecified) | 105%
O=C(O)c1ccc(S(=O)(=O)O)cc1 | 107%
OC1CCCc2ccccc21 (stereo unspecified) | 100%
CCCCCCCCCCCCCC(=O)Oc1ccc[nH]c1=O | 97.1%
COc1cc2c(cc1OC)[C@H](C(=O)O)[C@@H](c1ccc(OC(C)C)c(OC)c1)N(C)C2=O | 98%

SMILES | growth
COC(=O)Nc1nc2ccc(C(=O)c3ccc(F)cc3)cc2[nH]1 | 27.3%
Nc1ccccc1SC(CC(=O)c1ccccc1)c1c(Cl)cccc1Cl (stereo unspecified) | 89.6%
CC1=CC(=O)c2ccccc2C1=O | 105%
O=C(Nc1ccccc1)OCCc1ccccc1 | 92.7%
COc1ccccc1N1CCN(C(=S)Nc2ccccc2)CC1 | 107%
O=C1OC(c2ccc(F)cc2)CC1CN1CCOCC1 (stereo unspecified) | 112%
CCCNC(=O)c1ccc(S(N)(=O)=O)cc1 | 89.7%
COC(=O)CCCCC1=CCC2C(=O)C=C(O)C2C1 (stereo unspecified) | 107%
CCOC(=O)CCCS(C)(=O)=O | 97.4%
Nc1ccc(NC(=O)c2cccc(N)c2)cc1 | 101%
CCN(CC)CCNc1ccc(CO)c2sc3ccccc3c(=O)c12 | 53.3%
CCOC(=O)c1cc(/C=C/c2ccc(Cl)cc2Cl)on1 | 58.8%
O=[N+]([O-])c1ccccc1S(=O)c1ccccc1[N+](=O)[O-] | 120%
COc1cccc(Sc2ccc([N+](=O)[O-])c3no[n+]([O-])c23)c1 | 60.2%
O=C(NC1CCCCC1)OCc1c(COC(=O)NC2CCCCC2)c(-c2ccc(Cl)c(Cl)c2)n2c1CCC2 | 19%
O=C1OC(=O)C2C1C1(Cl)C(Cl)=C(Cl)C2(Cl)C2C(=O)OC(=O)C21 (stereo unspecified) | 106%
c1ccc(Cc2ccccc2)cc1 | 99.3%
COc1ccc2c(NCCCCCCCCNc3c4ccccc4nc4cc(OC)ccc34)c3ccccc3nc2c1 | -91.8% (active)
CCCC(=O)c1cc(C)ccc1OC | 101%
